# Data: PubChem BioAssay (EPA / NIEHS)
# The source made the active and inactive calls. The calls were made as follows: active = hit-call score of the fitted dose curve at least 0.9, where 1 is the maximum; inactive = score below 0.9.
# Tests used:
# [1] = ATG_CRE_CIS: Attagene CIS-FACTORIAL HepG2 Assay for human cAMP Responsive Element (CRE) binding protein 3 (AID 2282926); conditions: HepG2 CRE cis-reporter, Attagene multiplexed mRNA; actives raise or lower the signal
# Summary of the method: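 Endogenous transcription factor activity read via CRE-regulated reporter transcripts in transfected HepG2 cells. After 24 h exposure, RNA was reverse-transcribed, amplified, fluorescently labelled and sized by capillary electrophoresis; gain or loss fitted against DMSO.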
# [2] = target: CCAAT/enhancer-binding protein beta (Homo sapiens) (UniProt P17676); test: ATG_C_EBP_CIS: Attagene CIS-FACTORIAL HepG2 Assay for human CCAAT/Enhancer Binding Protein (C/EBP) beta (AID 2282927); conditions: HepG2 Attagene cis-factorial transcription factor reporter; actives raise or lower the signal
# CCAAT/enhancer-binding protein beta (Homo sapiens), sequence (P17676 whole entry, looked up, the tested form may be a part): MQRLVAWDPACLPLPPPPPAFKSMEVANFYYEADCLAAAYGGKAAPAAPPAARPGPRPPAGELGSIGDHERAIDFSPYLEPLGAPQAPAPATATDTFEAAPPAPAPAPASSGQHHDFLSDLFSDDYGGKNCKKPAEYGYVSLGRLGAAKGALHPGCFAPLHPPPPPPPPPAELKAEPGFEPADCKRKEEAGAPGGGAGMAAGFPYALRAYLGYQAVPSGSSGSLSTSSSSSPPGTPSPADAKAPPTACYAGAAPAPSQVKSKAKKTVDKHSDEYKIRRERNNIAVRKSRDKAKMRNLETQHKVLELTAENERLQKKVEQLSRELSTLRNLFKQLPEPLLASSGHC
# Summary of the method: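 Endogenous C/EBPb-driven reporter transcripts measured in transfected human HepG2 cells at 24 h via RT-PCR and capillary electrophoresis of labelled fragments. Activity fitted in both directions relative to DMSO baseline.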
# [3] = ATG_CMV_CIS: Attagene CIS-FACTORIAL HepG2 Assay for human CMV (Internal Marker) (AID 2282928); conditions: HepG2 CMV promoter reporter, transcription factor profiling; actives raise or lower the signal;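 also: endpoint acts as a background internal control marker rather than a target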
# Summary of the method: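 Readout: fluorescent reporter cDNA fragments separated by capillary electrophoresis after RT-PCR and HpaI cut. Cells: HepG2 carrying transfected cis-promoter reporter constructs, dosed 24 h. Endpoint serves as background internal-marker control, fit bidirectionally versus DMSO.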
# [4] = ATG_DR4_LXR_CIS: Attagene CIS-FACTORIAL HepG2 Assay for human Liver X Receptor (LXR), DR4 submotif (AID 2282929); conditions: HepG2 Attagene DR4 cis-reporter, mRNA transcription; actives raise or lower the signal
# Summary of the method: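 DR4 cis-reporter in HepG2, 24 h exposure. Detection: RT-PCR, 6-FAM labelling, CE fragment analysis. Endpoint fitted bidirectionally, DMSO = baseline.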
# [5] = ATG_AP_1_CIS: Attagene CIS-FACTORIAL HepG2 Assay for human Activator Protein 1 (AP-1) (AID 2282931); conditions: HepG2 Attagene cis-factorial AP-1 reporter mRNA; actives raise or lower the signal
# Summary of the method: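 Cis-regulated reporter units transiently expressed in HepG2 report endogenous transcription-factor activity. Signal: reporter mRNA at 24 h, via RT-PCR and fluorescent capillary electrophoresis. Endpoint derived by bidirectional fitting, DMSO as negative control.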
# [6] = ATG_AP_2_CIS: Attagene CIS-FACTORIAL HepG2 Assay for human Activator Protein 2 (AP-2) (AID 2282932); conditions: HepG2 AP-2 cis-reporter, Attagene transcription factor profiling; actives raise or lower the signal
# Summary of the method: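 Transiently transfected HepG2 cells are exposed to chemical for 24 h. Reporter transcripts are then measured as fluorescence following RT-PCR and capillary separation, and gain- or loss-of-signal is fitted relative to DMSO.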
# [7] = ATG_BRE_CIS: Attagene CIS-FACTORIAL HepG2 Assay for human Bone Morphogenetic Protein (BMP) Response Element (BRE) (AID 2282933); conditions: HepG2 BMP response element reporter, Attagene transcription factor profiling; actives raise or lower the signal
# Summary of the method: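 A HepG2 multiplex reporter system measured inducible reporter mRNA 24 h post-dosing. Detection: RT-PCR, 6-FAM primer extension, HpaI digestion, capillary electrophoresis. Activity fitted bidirectionally relative to DMSO.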
# [8] = target: Retinoic acid receptor alpha (Homo sapiens) (UniProt P10276); test: ATG_DR5_RAR_CIS: Attagene CIS-FACTORIAL HepG2 Assay for human Retinoic Acid Receptor Alpha (RARE), DR5 submotif (AID 2282934); conditions: HepG2 Attagene cis-factorial RARE DR5 reporter, mRNA; actives raise or lower the signal
# Retinoic acid receptor alpha (Homo sapiens), sequence (P10276 whole entry, looked up): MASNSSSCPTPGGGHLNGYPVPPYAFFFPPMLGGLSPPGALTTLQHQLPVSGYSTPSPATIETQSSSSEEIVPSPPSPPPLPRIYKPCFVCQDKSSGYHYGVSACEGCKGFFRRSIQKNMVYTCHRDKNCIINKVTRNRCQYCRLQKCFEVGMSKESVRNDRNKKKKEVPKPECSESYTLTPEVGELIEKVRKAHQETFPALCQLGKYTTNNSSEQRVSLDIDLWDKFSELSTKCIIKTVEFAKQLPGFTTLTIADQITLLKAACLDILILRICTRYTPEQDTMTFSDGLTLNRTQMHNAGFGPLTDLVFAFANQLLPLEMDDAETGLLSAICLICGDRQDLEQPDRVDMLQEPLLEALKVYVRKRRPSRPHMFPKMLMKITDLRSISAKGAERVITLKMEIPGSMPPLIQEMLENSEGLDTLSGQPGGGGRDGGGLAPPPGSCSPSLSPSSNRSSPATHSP
# Summary of the method: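 Reporter transcripts from a DR5-regulated unit, measured via RT-PCR plus capillary electrophoresis, reflect endogenous RAR activity in transiently transfected human HepG2 liver cells. Exposure lasted 24 h; gain or loss of signal scored against DMSO.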
# [9] = target: Transcription factor E2F1 (Homo sapiens) (UniProt Q01094); test: ATG_E2F_CIS: Attagene CIS-FACTORIAL HepG2 Assay for human E2F Transcription Factor 1 (AID 2282935); conditions: HepG2 Attagene cis-reporter, E2F reporter RNA transcripts; actives raise or lower the signal
# Transcription factor E2F1 (Homo sapiens), sequence (Q01094 whole entry, looked up): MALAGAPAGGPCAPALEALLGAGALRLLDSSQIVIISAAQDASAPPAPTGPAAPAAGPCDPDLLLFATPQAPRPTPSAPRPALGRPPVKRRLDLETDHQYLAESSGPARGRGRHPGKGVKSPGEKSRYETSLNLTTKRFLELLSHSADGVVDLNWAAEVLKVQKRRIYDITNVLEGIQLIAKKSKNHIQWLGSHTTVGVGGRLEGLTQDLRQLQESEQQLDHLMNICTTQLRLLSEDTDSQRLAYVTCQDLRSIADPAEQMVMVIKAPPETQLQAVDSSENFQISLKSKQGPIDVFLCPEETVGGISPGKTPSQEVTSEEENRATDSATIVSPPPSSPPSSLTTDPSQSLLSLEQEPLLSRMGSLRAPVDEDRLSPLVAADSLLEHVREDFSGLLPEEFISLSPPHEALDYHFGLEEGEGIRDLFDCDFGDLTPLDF
# Summary of the method: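 Fluorescent RT-PCR products, digested with HpaI for 2 h at 37 C, are separated by capillary electrophoresis. Source RNA comes from transfected HepG2 cultures treated for 24 h.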
# [10] = ATG_E_Box_CIS: Attagene CIS-FACTORIAL HepG2 Assay for human Enhancer Box (E-box) (AID 2282936); conditions: HepG2 E-box cis-reporter transcription, actives raise or lower the signal
# Summary of the method: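 Fluorescent reporter fragments separated by capillary electrophoresis gave the signal; mRNA came from HepG2 cells transfected with cis-element reporters and treated 24 h. Curves fitted bidirectionally relative to DMSO controls.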
# [11] = ATG_M_61_CIS: Attagene CIS-FACTORIAL HepG2 Assay for M61 Transcription Factor (Internal Marker) (AID 2282937); conditions: HepG2 Attagene CIS-FACTORIAL M61 internal marker reporter; actives raise or lower the signal
# Summary of the method: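 Background-control endpoint: HepG2 cells with cis-regulated reporter constructs, 24 h exposure, reporter mRNA detected via fluorescent primer extension and capillary electrophoresis; values from bidirectional fitting with DMSO baseline.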
# [12] = ATG_EGR_CIS: Attagene CIS-FACTORIAL HepG2 Assay for human Early Growth Response 1 (EGR1) (AID 2282938); conditions: HepG2 Attagene CIS-FACTORIAL EGR reporter mRNA; actives raise or lower the signal
# Summary of the method: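 Endpoint derived by bidirectional fitting versus DMSO vehicle. Method: cis-promoter reporter units transfected into HepG2, 24 h dosing, RNA isolation, RT-PCR with 6-FAM primer extension and HpaI digestion, then capillary electrophoresis fluorescence detection.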
# [13] = ATG_M_19_CIS: Attagene CIS-FACTORIAL HepG2 Assay for M19 Transcription Factor (Internal Marker) (AID 2282939); conditions: HepG2 Attagene CIS-FACTORIAL M19 internal marker reporter; actives raise or lower the signal
# Summary of the method: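 Chemical-treated HepG2 (24 h) with MRTU constructs; reporter transcripts detected by fluorescent RT-PCR fragment analysis on capillary electrophoresis. Internal background marker, DMSO as baseline.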
# [14] = ATG_Ets_CIS: Attagene CIS-FACTORIAL HepG2 Assay for human Erythroblast Transformation Specific (ETS) (AID 2282941); conditions: HepG2 ETS cis-reporter transcription, actives raise or lower the signal
# Summary of the method: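 RT-PCR/capillary electrophoresis fluorescence read-out of reporter mRNA; HepG2 transient multi-reporter transfection; 24 h compound exposure; gain or loss of signal fitted bidirectionally relative to DMSO.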
# [15] = target: Hepatocyte nuclear factor 3-beta (Homo sapiens) (UniProt Q9Y261); test: ATG_FoxA2_CIS: Attagene CIS-FACTORIAL HepG2 Assay for human Forkhead box A2 (FOXA2) (AID 2282942); conditions: HepG2 cis-reporter transcription factor activity, 24 h; actives raise or lower the signal
# Hepatocyte nuclear factor 3-beta (Homo sapiens), sequence (Q9Y261 whole entry, looked up): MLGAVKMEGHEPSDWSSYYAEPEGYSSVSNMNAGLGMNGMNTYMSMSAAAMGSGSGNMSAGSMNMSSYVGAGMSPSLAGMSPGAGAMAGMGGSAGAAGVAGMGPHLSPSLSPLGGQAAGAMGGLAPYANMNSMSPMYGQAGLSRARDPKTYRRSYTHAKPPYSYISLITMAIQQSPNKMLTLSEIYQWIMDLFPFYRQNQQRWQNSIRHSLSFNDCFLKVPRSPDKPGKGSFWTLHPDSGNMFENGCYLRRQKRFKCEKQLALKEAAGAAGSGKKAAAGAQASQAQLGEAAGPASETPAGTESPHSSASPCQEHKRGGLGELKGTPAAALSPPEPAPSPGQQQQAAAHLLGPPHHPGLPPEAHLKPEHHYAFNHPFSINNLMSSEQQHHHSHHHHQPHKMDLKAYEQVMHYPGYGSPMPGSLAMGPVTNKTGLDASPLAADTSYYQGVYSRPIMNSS
# Summary of the method: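 Measured: reporter mRNA induction or loss in HepG2 transiently carrying multiple cis-regulated reporter units, 24 h after dosing. Quantified by RT-PCR plus capillary electrophoresis, normalised to DMSO.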
# [16] = ATG_FoxO_CIS: Attagene CIS-FACTORIAL HepG2 Assay for human Forkhead box O (FoxO) (AID 2282943); conditions: HepG2 Attagene cis-reporter, FoxO element, mRNA; actives raise or lower the signal
# Summary of the method: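 Endogenous transcription factor activity read from multiplexed cis-promoter reporter transcripts in transiently transfected HepG2, 24 h after dosing. Reporter RNA measured via RT-PCR plus capillary electrophoresis of FAM-labeled products; gain or loss relative to DMSO.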
# [17] = ATG_GATA_CIS: Attagene CIS-FACTORIAL HepG2 Assay for human GATA Binding Protein (AID 2282944); conditions: HepG2 GATA cis-element reporter, Attagene multiplex mRNA; actives raise or lower the signal
# Summary of the method: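 Transfected cis-reporter HepG2 cells were treated with chemicals for 24 hours. Total RNA was then converted to cDNA, amplified with reporter-specific primers and analysed by fluorescent capillary electrophoresis, using DMSO-treated wells as baseline.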
# [18] = ATG_GLI_CIS: Attagene CIS-FACTORIAL HepG2 Assay for human Zinc Finger Protein GLI1 (AID 2282945); conditions: HepG2, Attagene cis-factorial reporter mRNA, GLI element; actives raise or lower the signal
# Summary of the method: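 Bidirectional curve fits relative to DMSO, using reporter mRNA levels from RT-PCR plus capillary electrophoresis. Cells were HepG2 transiently carrying cis-regulated reporter constructs, harvested 24 h after dosing.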
# [19] = ATG_ERE_CIS: Attagene CIS-FACTORIAL HepG2 Assay for Estrogen Response Element (ERE) (AID 2282940); conditions: HepG2 ERE cis-reporter, Attagene RNA transcript; actives raise or lower the signal
# Summary of the method: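 Human liver cells (HepG2) bearing transiently transfected, promoter-regulated reporter units were exposed 24 h. Reporter mRNA induction was detected by capillary electrophoresis of labelled RT-PCR products and fitted bidirectionally to DMSO.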
# [20] = target: Aryl hydrocarbon receptor (Homo sapiens) (UniProt P35869); test: ATG_Ahr_CIS: Attagene CIS-FACTORIAL HepG2 Assay for human Aryl Hydrocarbon Receptor (Ahr) (AID 2282930); conditions: HepG2 AhR cis-factorial reporter transcription; actives raise or lower the signal
# Aryl hydrocarbon receptor (Homo sapiens), sequence (P35869 whole entry, looked up): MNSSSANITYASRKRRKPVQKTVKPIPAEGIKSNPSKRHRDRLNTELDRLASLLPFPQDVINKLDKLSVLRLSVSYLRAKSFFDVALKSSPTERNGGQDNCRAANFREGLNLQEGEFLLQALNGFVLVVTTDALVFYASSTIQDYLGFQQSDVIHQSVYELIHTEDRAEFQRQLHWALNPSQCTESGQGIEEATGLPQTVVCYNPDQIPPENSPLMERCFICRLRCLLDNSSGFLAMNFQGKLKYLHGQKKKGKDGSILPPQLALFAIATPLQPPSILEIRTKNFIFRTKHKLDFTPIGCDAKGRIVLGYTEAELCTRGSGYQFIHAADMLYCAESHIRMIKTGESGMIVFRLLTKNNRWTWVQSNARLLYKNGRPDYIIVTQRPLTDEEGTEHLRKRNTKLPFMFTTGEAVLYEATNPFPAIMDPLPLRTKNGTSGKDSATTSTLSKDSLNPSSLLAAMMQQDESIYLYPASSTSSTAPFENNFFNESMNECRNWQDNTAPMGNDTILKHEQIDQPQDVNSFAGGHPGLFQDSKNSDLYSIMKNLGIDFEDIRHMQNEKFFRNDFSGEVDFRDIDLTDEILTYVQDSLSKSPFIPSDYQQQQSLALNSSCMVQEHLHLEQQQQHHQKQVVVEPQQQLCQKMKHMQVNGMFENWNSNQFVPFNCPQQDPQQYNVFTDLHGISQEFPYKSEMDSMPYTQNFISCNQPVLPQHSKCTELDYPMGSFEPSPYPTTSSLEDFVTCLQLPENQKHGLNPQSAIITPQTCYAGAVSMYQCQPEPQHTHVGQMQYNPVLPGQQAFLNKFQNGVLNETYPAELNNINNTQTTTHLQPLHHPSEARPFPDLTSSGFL
# Summary of the method: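 Reporter mRNA levels, quantified by RT-PCR and fluorescent capillary electrophoresis, reflect endogenous AhR transcriptional activity in HepG2 cells carrying transfected cis-promoter reporter constructs. Readout at 24 h post-dose; gain or loss fitted against DMSO baseline.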
structure (smiles),measurement,setting,value
CCCCCCCC/C=C\CCCCCCCC(=O)OCC,outcome,[1],inactive
same,outcome,[2],inactive
same,outcome,[3],inactive
same,outcome,[4],inactive
same,outcome,[5],inactive
same,outcome,[6],inactive
same,outcome,[7],inactive
same,outcome,[8],inactive
same,outcome,[9],inactive
same,outcome,[10],inactive
same,outcome,[11],inactive
same,outcome,[12],inactive
same,outcome,[13],inactive
same,outcome,[14],inactive
same,outcome,[15],inactive
same,outcome,[16],inactive
same,outcome,[17],inactive
same,outcome,[18],inactive
CN(c1nccc(=O)[nH]1)C1CCN(c2nc3ccccc3n2Cc2ccc(F)cc2)CC1,outcome,[1],inactive
same,outcome,[2],inactive
same,outcome,[3],inactive
same,outcome,[4],inactive
same,outcome,[5],inactive
same,outcome,[6],inactive
same,outcome,[7],inactive
same,outcome,[8],inactive
same,outcome,[9],inactive
same,outcome,[10],inactive
same,outcome,[11],inactive
same,outcome,[12],inactive
same,outcome,[13],inactive
same,outcome,[19],inactive
same,outcome,[14],inactive
same,outcome,[15],inactive
same,outcome,[16],inactive
same,outcome,[17],inactive
same,outcome,[18],inactive
CCOC(=O)CCc1ccccc1,outcome,[1],inactive
same,outcome,[2],inactive
same,outcome,[3],inactive
same,outcome,[4],inactive
same,outcome,[5],inactive
same,outcome,[6],inactive
same,outcome,[7],inactive
same,outcome,[8],inactive
same,outcome,[9],inactive
same,outcome,[10],inactive
same,outcome,[11],inactive
same,outcome,[12],inactive
same,outcome,[13],inactive
same,outcome,[14],inactive
same,outcome,[15],inactive
same,outcome,[16],inactive
same,outcome,[17],inactive
same,outcome,[18],inactive
OCCOCCN1CCN(C2=Nc3ccccc3Sc3ccccc32)CC1,outcome,[1],inactive
same,outcome,[2],inactive
same,AC50,[3],135 µM (active)
same,outcome,[4],inactive
same,AC50,[20],113 µM (active)
same,outcome,[5],inactive
same,outcome,[6],inactive
same,outcome,[7],inactive
same,outcome,[11],inactive
same,outcome,[12],inactive
same,outcome,[13],inactive
same,outcome,[14],inactive
same,outcome,[15],inactive
same,outcome,[16],inactive
same,outcome,[17],inactive
same,outcome,[18],inactive
Nc1c(S(=O)(=O)O)cc(Br)c2c1C(=O)c1ccccc1C2=O,outcome,[1],inactive
same,outcome,[2],inactive
same,outcome,[3],inactive
same,outcome,[4],inactive
same,outcome,[5],inactive
same,outcome,[6],inactive
same,outcome,[7],inactive
same,outcome,[8],inactive
same,outcome,[9],inactive
same,outcome,[10],inactive
same,outcome,[11],inactive
same,outcome,[12],inactive
same,outcome,[13],inactive
same,AC50,[19],31.9 µM (active)
same,outcome,[14],inactive
same,outcome,[15],inactive
same,outcome,[16],inactive
same,outcome,[17],inactive
same,outcome,[18],inactive
CSCCC=O,outcome,[1],inactive
same,outcome,[2],inactive
same,outcome,[3],inactive
same,outcome,[4],inactive
same,outcome,[5],inactive
same,outcome,[6],inactive
same,outcome,[7],inactive
same,outcome,[9],inactive
same,outcome,[10],inactive
same,outcome,[11],inactive
same,outcome,[12],inactive
same,outcome,[13],inactive
same,outcome,[14],inactive
same,outcome,[15],inactive
same,outcome,[16],inactive
same,outcome,[18],inactive
CCCCCCCCCCCCCCN(CCO)CCO,outcome,[1],inactive
same,outcome,[2],inactive
same,outcome,[3],inactive
same,outcome,[5],inactive
same,outcome,[6],inactive
same,outcome,[7],inactive
same,outcome,[8],inactive
same,outcome,[9],inactive
same,outcome,[10],inactive
same,outcome,[11],inactive
same,outcome,[12],inactive
same,outcome,[13],inactive
same,outcome,[14],inactive
same,outcome,[15],inactive
same,outcome,[16],inactive
same,outcome,[17],inactive
same,outcome,[18],inactive
